In publication PMC3218832:

Key:
Test in all cases: protein binding microarray; high values mean tight binding
Details in all cases: dsDNA, one strand shown
RELARELA (p65 homodimer) = RELARELA (p65 homodimer) (Homo sapiens, UniProt Q04206 1-307)
p50p50 homodimer = p50p50 homodimer (Homo sapiens, UniProt P19838 7-356)
p52p52 homodimer = target: T1, p52p52 homodimer (Homo sapiens, UniProt Q00653 4-332)
T1 sequence: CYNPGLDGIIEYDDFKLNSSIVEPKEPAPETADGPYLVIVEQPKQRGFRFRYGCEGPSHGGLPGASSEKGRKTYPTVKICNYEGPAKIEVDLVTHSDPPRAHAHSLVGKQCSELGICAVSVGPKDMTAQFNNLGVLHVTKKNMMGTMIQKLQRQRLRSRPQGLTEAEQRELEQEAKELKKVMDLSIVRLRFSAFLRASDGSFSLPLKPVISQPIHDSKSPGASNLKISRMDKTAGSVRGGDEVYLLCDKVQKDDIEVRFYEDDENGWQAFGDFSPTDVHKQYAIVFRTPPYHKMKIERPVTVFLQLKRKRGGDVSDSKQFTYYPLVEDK

[1] = target: RELA (p65) subunit of heterodimer;p50 subunit (Homo sapiens;Homo sapiens, UniProt Q04206;P19838 1-307;7-356)
[2] = target: RELA (p65) subunit of heterodimer;p52 subunit (Homo sapiens;Homo sapiens, UniProt Q04206;Q00653 1-307;4-332)
RELB subunit;p50 subunit = RELB subunit;p50 subunit (Homo sapiens;Homo sapiens, UniProt Q01201;P19838 120-401;7-356)
RELB subunit;p52 subunit = target: T2, RELB subunit;p52 subunit (Homo sapiens;Homo sapiens, UniProt Q01201;Q00653 120-401;4-332)
T2 sequence 1: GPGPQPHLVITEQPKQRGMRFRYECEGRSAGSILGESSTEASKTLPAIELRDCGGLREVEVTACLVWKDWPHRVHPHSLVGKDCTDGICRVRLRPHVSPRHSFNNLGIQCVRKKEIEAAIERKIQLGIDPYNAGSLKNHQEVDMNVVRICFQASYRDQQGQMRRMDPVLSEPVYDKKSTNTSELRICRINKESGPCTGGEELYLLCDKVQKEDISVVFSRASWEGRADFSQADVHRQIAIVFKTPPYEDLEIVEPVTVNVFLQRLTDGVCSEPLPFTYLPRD
T2 sequence 2: T1 sequence

[3] = target: C-Rel subunit;p50 subunit (Homo sapiens;Homo sapiens, UniProt Q04864;P19838 1-285;7-356)
[4] = target: T3, C-Rel subunit;p52 subunit (Homo sapiens;Homo sapiens, UniProt Q04864;Q00653 1-285;4-332)
T3 sequence 1: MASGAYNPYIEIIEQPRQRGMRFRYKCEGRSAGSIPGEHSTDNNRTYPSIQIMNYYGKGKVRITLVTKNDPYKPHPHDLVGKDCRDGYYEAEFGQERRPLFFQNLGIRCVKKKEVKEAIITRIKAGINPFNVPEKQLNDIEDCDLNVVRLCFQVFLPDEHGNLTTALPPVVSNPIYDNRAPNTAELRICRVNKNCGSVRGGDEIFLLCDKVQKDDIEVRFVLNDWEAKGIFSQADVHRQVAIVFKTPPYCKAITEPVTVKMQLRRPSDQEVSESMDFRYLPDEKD
T3 sequence 2: T1 sequence

Chain of RELARELA (p65 homodimer) (Q04206 1-307): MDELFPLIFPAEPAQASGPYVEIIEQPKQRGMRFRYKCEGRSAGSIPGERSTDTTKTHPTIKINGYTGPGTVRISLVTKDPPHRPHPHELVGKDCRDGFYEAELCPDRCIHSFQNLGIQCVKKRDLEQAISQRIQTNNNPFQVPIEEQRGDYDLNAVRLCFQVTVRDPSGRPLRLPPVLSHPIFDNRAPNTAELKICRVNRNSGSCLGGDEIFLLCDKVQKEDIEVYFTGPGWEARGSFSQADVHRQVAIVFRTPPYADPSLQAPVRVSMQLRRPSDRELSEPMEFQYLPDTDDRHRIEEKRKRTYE
Chain of RELA (p65) subunit of heterodimer;p50 subunit (Q04206 1-307, chain 1 of 2): as the sequence (Q04206 1-307) above
Chain of RELA (p65) subunit of heterodimer;p50 subunit (P19838 7-356, chain 2 of 2): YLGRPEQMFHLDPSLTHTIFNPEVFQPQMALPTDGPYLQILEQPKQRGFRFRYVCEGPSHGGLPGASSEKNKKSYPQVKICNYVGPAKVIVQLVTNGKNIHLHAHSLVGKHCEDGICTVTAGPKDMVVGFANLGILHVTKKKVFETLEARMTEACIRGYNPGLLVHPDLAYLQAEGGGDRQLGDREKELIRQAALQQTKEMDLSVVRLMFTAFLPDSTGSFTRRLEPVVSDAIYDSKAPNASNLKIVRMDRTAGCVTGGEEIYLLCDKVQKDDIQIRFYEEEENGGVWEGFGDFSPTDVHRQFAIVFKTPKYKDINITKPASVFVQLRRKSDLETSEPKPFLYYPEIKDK
Chain of p50p50 homodimer (P19838 7-356): as the sequence (P19838 7-356, chain 2 of 2) above

| Sequence | binding signal (RELARELA (p65 homodimer)) [z-score] | binding signal (p50p50 homodimer) [z-score] | binding signal (p52p52 homodimer) [z-score] | binding signal [1] [z-score] | binding signal [2] [z-score] | binding signal (RELB subunit;p50 subunit) [z-score] | binding signal (RELB subunit;p52 subunit) [z-score] | binding signal [3] [z-score] | binding signal [4] [z-score] |
| --- | --- | --- | --- | --- | --- | --- | --- | --- | --- |
| GAGTTGTTCCC | 0.34 | -0.415 | -0.231 | -0.188 | -0.206 | -0.327 | -0.463 | -0.00411 | -0.104 |
| GAGAGGACCCC | -0.845 | -0.858 | -0.455 | -0.636 | -0.537 | -0.461 | -0.392 | -0.607 | -0.571 |
| CGAATCGCCCT | -0.52 | -1.41 | -0.603 | -0.694 | -0.649 | -0.752 | -0.785 | -0.785 | -0.657 |
| CGGAATTTCCT | 3.7 | -0.012 | -0.109 | 1.2 | 0.553 | -0.413 | -0.0415 | 0.843 | 0.719 |
| CAGTTGACCCT | -0.398 | -0.922 | -0.533 | -0.555 | -0.554 | -0.526 | -0.777 | -1.18 | -0.639 |
| AGGTACGCCCC | -0.0324 | 0.221 | 0.402 | 0.321 | 0.526 | 0.233 | 0.441 | 0.444 | 0.674 |
| AGGTGCGTCCT | -0.881 | -0.757 | -0.281 | -0.82 | -0.633 | -0.695 | -0.608 | -1.1 | -0.46 |
| GGAAAGTTCCC | 2.6 | 0.736 | 0.736 | 1.29 | 1.02 | 0.762 | 0.686 | 0.966 | 0.929 |
| AGAATTGCCCT | 0.531 | -0.747 | -0.409 | 0.222 | -0.0792 | -0.516 | -0.558 | -0.0961 | 0.0532 |
| AAGGAACCCCT | -0.469 | 0.961 | 0.532 | 0.281 | 0.861 | 0.479 | 0.874 | 0.215 | 0.603 |
| AGATTCCTCCC | 0.213 | -0.426 | -0.138 | -0.135 | -0.146 | -0.305 | -0.191 | 0.176 | -0.118 |
| CGGGACTCCCC | 1.91 | 0.81 | 2.76 | 1.88 | 1.9 | 1.59 | 1.87 | 1.93 | 2.5 |
| AAGAAATTCCC | 2.91 | 1.19 | 1.64 | 1.53 | 1.32 | 1.27 | 1.39 | 1.36 | 1.67 |
| AAGTAGACCCT | -0.746 | -0.785 | -0.531 | -0.711 | -0.775 | -0.737 | -0.709 | -1.17 | -0.772 |
| AAAATAGTCCT | -0.023 | -0.728 | -0.497 | -0.709 | -0.767 | -0.806 | -0.856 | -0.761 | -0.606 |
| GAGAGGGTCCC | -0.00134 | -0.361 | -0.132 | -0.312 | -0.187 | -0.0754 | -0.109 | -0.406 | -0.351 |
| GAGAAGCCCCT | -0.384 | 1.19 | 1.26 | 1.3 | 1.14 | 1.22 | 1.41 | 0.87 | 0.78 |
| GGATATGCCCT | 0.304 | -1.18 | -0.574 | -0.276 | -0.49 | -0.93 | -0.689 | -0.384 | -0.294 |
| CAGAGTATCCT | -0.548 | -1.79 | -0.651 | -0.987 | -1 | -1.11 | -0.991 | -1.45 | -1 |
| GGATGGCTCCT | -0.414 | -1.51 | -0.721 | -1.07 | -1.08 | -1.19 | -1.05 | -1.64 | -0.938 |
| AGGATTTCCCT | 1.99 | 1.23 | 2.18 | 1.44 | 1.61 | 1.58 | 1.91 | 1.36 | 1.67 |
| GAATTATTCCC | 1.89 | 0.532 | 0.423 | 0.97 | 0.744 | 0.44 | 0.413 | 1.16 | 0.686 |
